In the library only some 2.7% were active in any assay of this set; here they are far more common.
NadD inh = blocks S. aureus nicotinate mononucleotide adenylyltransferase; purified NadD enzyme, colorimetric absorbance read-out; inhibition, % at 20 µM; 0.78% of 360,000 active; AID 602399; in the data active = inhibition above about 26%
MPTP block = inhibitors of mitochondrial permeability transition pore. inhibition, % at 10 µM. 1.4% of 360,000 active. isolated mouse mitochondria, Ca2+ swelling absorbance, 30 min;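 active = inhibition of 50% or more, scaled per plate between neutral and stimulator controls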;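 also: 0% = DMSO wells given calcium and 100% = 1 mM EGTA wells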
H9c2 TAG inh = inhibitors of triacylglycerol accumulation; H9c2 cells, Nile Red lipid (TAG) fluorescence; cells loaded with 200 µM oleic acid; inhibition, % at 12.5 µM; 0.66% of 230,000 active; AID 651582;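 active = pattern-corrected inhibition of lipid staining of at least 50% with the nuclear-stain viability signal not falling by more than 50%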;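 also: 0% = DMSO wells and 100% = triacsin C control wells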
aDG glyco act = increases alpha dystroglycan glycosylation; activation, % at 10 µM; Pro5-aDG cells, alpha-DG glycosylation AlphaScreen (IIH6); 0% Pro5, 100% B10-LARGE cell signal; 0.22% of 360,000 active; AID 624168;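 active = activation of at least 8% versus controls, or a plate z-score of at least 8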;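 also: Pro5 are CHO cells carrying HIG-tagged alpha-DG that lacks glycosylation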
MPTP counter = mitochondrial membrane potential, counter-screen | shares compounds with MPTP block | AID 624504 | inhibition, % at 10 µM | isolated mitochondria, Rhodamine 123 fluorescence | 78% of 5,000 active; in the data active = inhibition above about 22%;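 also: 0% = DMSO vehicle and 100% = positive control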
MPTP swell DR = dose response confirmation of mitochondrial permeability transition pore inhibitors; isolated mitochondria swelling, absorbance; 58% of 780 active; IC50, µM; shares compounds with MPTP block; in the data active = IC50 below about 20 µM
MPTP cs DR = counter-screen for mitochondrial permeability transition pore inhibitors, dose response; shares compounds with MPTP block; isolated mitochondria counterscreen, fluorescence read-out; IC50, µM; 49% of 780 active; AID 651564; in the data active = IC50 below about 80 µM
* = called active by the depositor; i = inactive; nt = not tested or not shown.

SMILES	NadD inh	MPTP block	H9c2 TAG inh	aDG glyco act	MPTP counter	others
O=C(CNS(=O)(=O)c1ccc(Br)s1)N1CCN(c2ccc(F)cc2)CC1	2	1	nt	0	nt
O=C(COc1ncnc2ccccc12)Nc1ccc(Cl)c([N+](=O)[O-])c1	3	5	-10	0	nt
O=S1(=O)c2cccc3cccc(c23)N1CCBr	-4	0	nt	0	nt
NC(N)=Nc1nc(-c2ccccc2)c2cc(F)ccc2n1	-8	82*	43	0	2	MPTP swell DR=6.2*;MPTP cs DR=47*
COc1ccc(Oc2ccc(/C=C/C(=O)c3ccc(O)cc3)cc2[N+](=O)[O-])cc1	-2	88*	nt	-1	66*
CC1(C(=O)NS(=O)(=O)c2ccc(Cl)s2)CCN1C(=O)C1(c2ccc(Cl)cc2)CCC1 (configuration not stated)	1	2	5	1	nt
COC(=O)c1ccc(NC(=S)NC2CCCCC2)cc1	-2	90*	nt	0	80*
COc1cc(Nc2nc3ccccc3nc2NS(=O)(=O)c2ccc([N+](=O)[O-])cc2)cc(OC)c1OC	4	4	nt	0	nt
CCCCOc1ccc(CSCCN=C(N)N)cc1	-7	72*	0	0	6	MPTP swell DR=4.3*;MPTP cs DR=24*
CCc1ccc(/C=N/NC(=O)c2cc(-c3ccccc3OC)nc3ccccc23)s1	28	2	9	0	nt
Cc1cc(/C=C2\C(=N)N3N=C(C(C)C)SC3=NC2=O)c(C)n1-c1ccccc1	10	2	5	0	nt
N#Cc1ccc(Oc2cnccn2)cc1	-5	-2	nt	0	nt
O=C(COC(=O)c1cccc(S(=O)(=O)N2CCCC2)c1)Nc1cccc(Br)c1	-6	1	-6	0	nt
COCCNC(=O)C1(C)CCCN(C(=O)c2ccc(C#N)cc2)C1 (configuration not stated)	-4	0	-4	0	nt
S=C(NCCC(c1ccccc1)c1ccccc1)Nc1ccc(Cl)cc1	-9	93*	nt	0	75*
Cc1cc(C)cc(Oc2nc(C(F)(F)F)nc3ccccc23)c1	5	80*	36	0	-4	MPTP swell DR=>100;MPTP cs DR=78*
O=C(NNC(=O)c1ccncc1)Nc1ccc(N=Nc2ccccc2)cc1	3	68*	8	0	30*
O=C(CCN1CCN(Cc2ccccc2)CC1)Nc1ccc(OCc2ccccc2)cc1	-8	86*	nt	4	17	MPTP swell DR=7.3*;MPTP cs DR=13*
CC(C)(C)Nc1nc2nonc2nc1NC(C)(C)C	-6	93*	nt	0	99*
O=C(CNc1cc(S(=O)(=O)N2CCOCC2)ccc1N1CCCC1)Nc1ccc(Cl)cc1F	-1	1	-2	0	nt
Cc1ccccc1NC(=S)NCCSc1ccc(Cl)cc1	-9	92*	-25	1	86*
Cc1ccc(C2(c3ccccc3)NC(=O)N(CC(=O)NC3CCCCC3)C2=O)cc1C (configuration not stated)	-3	-1	11	0	nt
Cc1ccc(Cc2c(-c3ccc(C)cc3)nc3ccc(Br)cn23)cc1	11	-1	-6	0	nt
O=C(CSCc1cccc(Br)c1)N=Nc1c(O)[nH]c2ccccc12	-1	6	1	0	nt
Cc1cc(OCC(=O)Nc2ccc(CN3CCOCC3)cc2)ccc1Cl	-5	0	-20	0	nt
SMILES	NadD inh	MPTP block	H9c2 TAG inh	aDG glyco act	MPTP counter	others
Cc1[nH]c2ccccc2c1C1=CC(=O)C=CC1=O	1	52*	6	0	4
O=S(=O)(c1ccc2c(c1)OCCO2)N1CCN(c2ncnc3sccc23)CC1	4	103*	nt	4	90*
CCN(CC)S(=O)(=O)c1cccc(C(=O)Nc2cccc(C)c2)c1	-8	2	9	1	nt
Cc1ccc(NC(=O)Nc2cnccn2)cc1Cl	0	63*	nt	0	64*
COc1ccc(C(Nc2ccccn2)c2oc(CO)cc(=O)c2O)cc1 (configuration not stated)	-2	96*	nt	0	-11
CN1CCN(C2=Cc3ccc(Cl)cc3Sc3ccc(F)cc32)CC1	-10	95*	29	4	-9
CC(OC(=O)c1cc(Br)ccc1O)C(=O)Nc1ccc(S(=O)(=O)N2CCCC2)cc1 (configuration not stated)	0	87*	5	0	91*
CC(=O)c1cccc(NC(=O)Nc2csc3c2CCCC3)c1	0	80*	-6	0	94*
O=C1c2ccc(Cl)cc2S(=O)(=O)c2cccc(C(=O)N3CCN(c4ccc(Cl)cn4)CC3)c21	22	1	-1	0	nt
CCOc1ccc(NS(=O)(=O)c2cc(NC(=O)c3cccc(C)c3)ccc2Cl)cc1	11	89*	nt	1	41*
COC(=O)C[C@@H]1C=C[C@@H](NC(C)=O)[C@@H](CO)O1	nt	-1	nt	0	nt
N#Cc1cccc(-c2csc(C(O)(c3ccccc3)C(F)(F)F)n2)c1 (configuration not stated)	-5	-1	-11	0	nt
NC(=O)CC(c1ccccc1)c1ccc2c(c1)OCO2 (configuration not stated)	-4	2	3	0	nt
Cc1ccc(SCCCCN2CCNCC2)cc1	-5	0	nt	1	nt
O=C(Nc1ccc(F)c(F)c1)c1cnc(-c2ccccc2)nc1-c1ccccc1	-3	72*	nt	0	-1	MPTP swell DR=>100;MPTP cs DR=7*
O=C(CSc1nc(Nc2ccccc2)nc(N2CCOCC2)n1)Nc1ccc([N+](=O)[O-])cc1	21	74*	nt	0	70*
O=C(Nc1ccc(OCC(F)(F)C(F)F)c(C(F)(F)F)c1)c1ccccc1O	-6	106*	2	0	77*
O=C(Nc1cccc(Cl)c1)Nc1cc(S(=O)(=O)N2CCOCC2)ccc1N1CCCC1	15	87*	-9	0	75*
Cc1cc(Cl)ccc1OCC(=O)Nc1ccccc1NS(=O)(=O)c1cccs1	-6	52*	3	0	78*
COc1ccc([C@H]2CC(=O)C=C(c3ccc4cc[nH]c4c3)C2)cc1	24	1	-19	0	nt
O=C1c2c(-c3ccc(Br)cc3)noc2CCN1Cc1cn(Cc2cccnc2)nn1	nt	1	nt	0	nt
COc1ccccc1CNC(=O)c1cc(-c2cc(F)ccc2OC(C)C)n[nH]1	-5	-1	-8	1	nt
COc1ccc(NC(=O)C2Cc3c(-c4ccc5c(c4)OCO5)ccnc3O2)cc1OC (configuration not stated)	1	96*	-18	2	89*

Source: PubChem
